Assay outcomes (PubChem BioAssay)
Cardio protect = cardioprotection against H2O2-induced cell death, primary screen, uHTS, H9c2 cells, ATPLite luminescence. actives 0.63% (n = 360,000). H9c2 cardiomyocytes, H2O2 injury protection, 2 h. protection from H2O2 cell death, % at 20 µM. AID 588492, 2011;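 active = compounds giving at least 50% protection of heart cells from peroxide-induced death in the single-dose screen, raw or plate-pattern-corrected value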;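 also: 0% = DMSO wells with peroxide and 100% = DMSO wells without peroxide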
Neddylation inh = inhibitors of cullin neddylation, primary screen, biochemical, TR-FRET, uHTS, NAE and Ubc12; actives 0.58% (n = 360,000); inhibition, % at 25 µM; in the data active = inhibition above about 36%
Target sequence (P61081 whole entry, looked up): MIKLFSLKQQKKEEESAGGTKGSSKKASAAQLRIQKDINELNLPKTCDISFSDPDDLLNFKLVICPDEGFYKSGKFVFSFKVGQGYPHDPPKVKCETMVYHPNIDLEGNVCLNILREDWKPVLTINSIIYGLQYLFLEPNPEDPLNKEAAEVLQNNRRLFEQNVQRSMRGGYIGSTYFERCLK
Target sequence (Q13564 whole entry, looked up): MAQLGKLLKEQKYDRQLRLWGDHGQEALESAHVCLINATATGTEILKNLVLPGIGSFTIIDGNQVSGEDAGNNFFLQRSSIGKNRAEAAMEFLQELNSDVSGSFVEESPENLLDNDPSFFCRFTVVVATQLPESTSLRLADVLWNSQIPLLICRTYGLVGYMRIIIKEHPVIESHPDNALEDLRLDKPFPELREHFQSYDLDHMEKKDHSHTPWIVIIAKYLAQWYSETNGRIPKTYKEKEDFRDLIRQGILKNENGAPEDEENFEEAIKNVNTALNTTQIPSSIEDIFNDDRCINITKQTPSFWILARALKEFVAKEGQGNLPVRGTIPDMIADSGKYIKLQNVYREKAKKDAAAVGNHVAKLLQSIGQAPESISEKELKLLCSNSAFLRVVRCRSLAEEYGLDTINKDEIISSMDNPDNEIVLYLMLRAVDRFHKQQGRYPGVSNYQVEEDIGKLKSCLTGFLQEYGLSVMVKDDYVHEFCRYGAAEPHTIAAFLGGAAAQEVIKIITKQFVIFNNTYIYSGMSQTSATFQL
GRK2 inh = compounds blocking aptamer binding on GRK2 – biochemical, human GRK2, bead flow cytometry, HTS, primary screen | actives 0.59% (n = 330,000) | FAM-aptamer displacement from GRK2 | Beta-adrenergic receptor kinase 1 (Homo sapiens), P25098 | AID 488847, 2010 | inhibition of aptamer binding, % at 10 µM;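 active = inhibition of aptamer binding above 40%, roughly 3 SD of noise, on plates passing a quality check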;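 also: median bead fluorescence of bound FAM aptamer so fluorescent compounds give negative values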
HDAC3 inhib = HDAC3 deacetylase inhibitors, primary screen, biochemical, fluorescence, cell-free homogeneous; Histone deacetylase 3 (Homo sapiens), O15379; recombinant HDAC3, fluorogenic peptide/trypsin coupled; inhibition, % at 8.3 µM; actives 0.15% (n = 320,000); in the data active = inhibition above about 26%, passing the limit was not always enough
Neddyl conf = blockade of NEDD8 conjugation to cullin – biochemical, TR-FRET, single concentration, confirmation. calls only at 25 µM. actives 13% (n = 1,800). TR-FRET cullin neddylation biochemical assay. AID 652217, 2013. shares compounds with Neddylation inh; in the data active = inhibition above about 40%;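 also: neddylation substrate is the cullin 1 ring ligase complex with SKP2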
Numbers without * were called inactive; i = inactive; · = not tested or not shown; + = active, no number; ! = not active in a repeat. Compounds with a hit are over-represented: about 1.8% of the library has one in this group of screens.

SMILES	Cardio protect	Neddylation inh	GRK2 inh	HDAC3 inhib	Neddyl conf
O=C(CSc1n[nH]c(=O)[nH]c1=O)N1CCCCCC1	0	3	4	13	·
COc1cc2cc(CN(CCCN3CCOCC3)C(=O)Nc3ccccc3F)c(=O)[nH]c2cc1OC	12	40*	2	0	i
Cc1cc(C)n(C(=O)c2cc(F)c(F)cc2C)n1	-3	12	1	-1	·
O=c1cc(-c2ccco2)oc2ccccc12	27	40*	·	·	+
CC(C)CC[n+]1ccn(-c2nc3ccccc3nc2[N-]S(=O)(=O)c2ccccc2)c1	0	45*	0	-7	i
O=c1oc2ccccc2cc1-c1nc2c(s1)CCc1ccccc1-2	-3	·	11	4	·
CCOc1ccccc1N(C(=O)c1snc(C(N)=O)c1N)C(C(=O)NCCC(C)C)c1ccco1 (stereo unspecified)	0	44*	0	6	i
N#CCCn1cc(C(=O)CN2C(=O)NC3(CCc4ccccc43)C2=O)c2ccccc21 (stereo unspecified)	6	13	·	·	·
COC(=O)C1=C(C)N(Cc2ccccc2)C(=NCc2ccccc2)N[C@H]1c1cccc(F)c1	-14	-5	0	-4	·
Cc1cccc(C)c1NC(=O)CNC(=O)c1ccc(COc2ccccc2)cc1	-2	9	0	5	·
CCc1c(C)n2nc(C)cc2[nH]c1=O	5	47*	0	1	+
Cc1c(CCC(=O)NCCCn2ccnc2)c(=O)oc2c(C)c3oc4c(c3cc12)CCCC4	-4	·	2	-3	·
CC1(C(=O)Nc2ccc(F)cc2F)CCN1C(=O)Cc1ccccc1 (stereo unspecified)	2	-2	·	·	·
CCN(CC)S(=O)(=O)c1cc(NC(=O)C(CC(C)C)NC(N)=O)ccc1C (stereo unspecified)	-2	2	0	-1	·
Cc1nnc(N2CCC(C(=O)NC3CCC(C)CC3)CC2)c2nn(-c3ccc(Cl)cc3)c(C)c12 (stereo unspecified)	-9	46*	0	-9	i
Cc1ccc2nc(NCCCN3CCOCC3)c(C=NCCCN3CCOCC3)c(=O)n2c1	1	42*	·	·	i
O=C(O)CCc1ccc(-c2cccs2)n1CC1CCCO1 (stereo unspecified)	0	49*	0	-6	i
O=C(Nc1cccc(F)c1)c1cccnc1NCCc1ccccc1	-2	44*	2	10	i
COc1ccc(NC(=O)NNC(=O)c2ccc3ccccc3c2O)cc1OC	2	35*	0	·	i
O=C(CSc1nnnn1-c1ccc(F)cc1)c1ccc(O)c(O)c1	54*	-7	3	10	·
O=C(CCN1CCN(C(c2ccccc2)c2ccccc2)CC1)N/N=C/c1ccc(O)cc1O	61*	18	3	14	·
COCCNC(=S)N(CCO)Cc1cc2cc3c(cc2[nH]c1=O)OCCO3	0	34	0	32*	·
c1cnc2cc(-c3ccsc3)ncc2c1	-1	44*	3	-6	+
O=c1[nH]c(CN2CCN(S(=O)(=O)c3ccc(Cl)cc3)CC2)nc2cc(Cl)ccc12	4	13	6	0	·
CSc1nc(-c2ccco2)nn1C(=O)c1ccco1	15	-12	0	72*	·
SMILES	Cardio protect	Neddylation inh	GRK2 inh	HDAC3 inhib	Neddyl conf
CC(CCC(=O)O)C1CCC2C3CCC4C[C@H](O)CCC4(C)C3CC(=O)C12C (stereo partly specified)	6	-4	2	-4	·
Cc1cccc(NC(=O)C2=C(O)c3ccccc3N(C)S2(=O)=O)c1	-4	6	3	16	·
CCCCN(C=O)c1c(CC)nc2ccc(C(=O)Nc3cc(-c4ccccc4)ccc3OC)cn12	31	37	·	·	·
COCCc1ccc(OC2(C)CCN(Cc3cccc(OC)c3OC)C2)cc1 (stereo unspecified)	1	3	·	·	·
CCc1c(C)nc2cc(-c3ccccc3)[nH]n2c1=O	-7	·	0	-16	·
Cc1ccccc1-c1cc2nc(C)c(Cl)c(=O)n2[nH]1	2	50*	1	0	i
COc1ccc(O)c(/C=N/NC(=O)CN2CCS(=O)(=O)CC2)c1	13	40*	0	-3	i
COc1cccc(CC(=O)OCC(=O)NC(C)c2ccc(F)cc2)c1 (stereo unspecified)	8	-14	1	-5	·
O=[N+]([O-])c1ccc2nc(SCc3cn4ccccc4n3)[nH]c2c1	26	-20	0	9	·
COc1cccc([C@@H]2CC=C(C(=O)O)[C@H](c3ccc(F)cc3)N2S(=O)(=O)c2ccc(C)cc2)c1	-3	38*	1	1	i
CCN(CC)c1ccc(S(=O)(=O)N2CCOCC2)cc1NC(=O)COC(=O)/C=C/c1ccc(O)c(OC)c1	19	32*	·	·	i
CC1Oc2ccccc2C=C1/C=N/NC(=O)c1ccccc1O (stereo unspecified)	-22	51*	0	2	i
CC1CCCC(C)N1C(=O)CN1c2cccc3cccc(c23)S1(=O)=O (stereo unspecified)	3	51*	5	-8	+
CCOc1c(C)cc(-c2ncccc2O)cc1C	6	45*!	2	-4	i
C/C(=N\NC(=S)NCc1ccccc1)c1ccc2ccccc2c1	-20	-2	98*	9	·
O=C(C[C@@H]1C/C=C/CC[C@@H](Cc2ccc(F)cc2)C(=O)O[C@@H](c2ccccc2)CNC1=O)NCCO	59*	0	0	-2	·
CCOC(=O)c1ccc(NC(=O)N2CCN(C(=O)C3CCCO3)CC2)cc1 (stereo unspecified)	12	6	0	-4	·
COc1ccc(S(=O)(=O)NC(=O)C2(C)CCN2C(=O)C2(c3ccc(Cl)cc3)CCC2)cc1 (stereo unspecified)	8	7	·	·	·
CCOc1ncccc1C(=O)Nc1cc(S(=O)(=O)N2CCOCC2)ccc1OCC(F)(F)F	-3	-366	1	-7	·
Cc1ccc(CN(C(=O)CNC(=O)c2cccs2)C(C(=O)NCC2CCCO2)c2ccccc2)cc1 (stereo unspecified)	91*	3	2	3	·
O=C(NCC1CCCO1)NC1CCCCC1 (stereo unspecified)	1	-4	2	-5	·
CC1(C)Nc2ccccc2C(=O)N1NC(=O)c1ccccc1	1	39*	0	-22	i
O=C(NN1C(=O)c2ccc3c4c(ccc(c24)C1=O)CC3)c1ccc(Br)cc1	-3	45*	1	0	i
COc1ccc(CNC(=O)COC(=O)Cc2ccc(Br)cc2)cc1	-4	0	0	6	·
CCn1c(CCCOc2ccc(Cl)cc2Cl)n[nH]c1=S	-8	10	0	0	·
Cc1nn(-c2ccccc2)c2c1P(=O)(O)/C(=C1\N(C)c3ccccc3C1(C)C)C=N2	-7	45*	1	-5	i
CC(=O)Nc1ccc(S(=O)(=O)NCc2ccc(C(=O)NC(C)c3ccccc3)cc2)cc1 (stereo unspecified)	4	-3	0	0	·
COc1ccc2[nH]c3c(c2c1)CCN1C(=O)C(CC(=O)NC/C=C(\C)CCC=C(C)C)C[C@H](C(=O)N2CCOCC2)[C@@]31CCC1CCCC1 (stereo partly specified)	-4	1	5	·	·
